Measurements: PubChem BioAssay (Tox21)
“And” between values parts separate entries of the source, which are not always exact repeats. Equal values may be shown once. A number with no mark means an inactive call. Results filed as inconclusive are left out. Entries that show only a call come without a potency. The source made the active and inactive calls. Unless noted, calls come from the whole dose curve; as a rule, active = well fitted curve in the direction sought with a large enough effect in the repeat runs; inconclusive = weak or mixed curves; inactive = no such curve, though single readings can be large; an effect the other way counts as inactive or inconclusive.

Assays:
[1] = biological target: Progesterone receptor (Homo sapiens) (UniProt P06401); assay: qHTS assay to identify small molecule agonists of the progesterone receptor (PR) signaling pathway (AID 1346784; calls by dose curve; note: nearly all actives have a fitted effect of over 30% in size)
Chain of Progesterone receptor (Homo sapiens) (P06401 whole entry, looked up): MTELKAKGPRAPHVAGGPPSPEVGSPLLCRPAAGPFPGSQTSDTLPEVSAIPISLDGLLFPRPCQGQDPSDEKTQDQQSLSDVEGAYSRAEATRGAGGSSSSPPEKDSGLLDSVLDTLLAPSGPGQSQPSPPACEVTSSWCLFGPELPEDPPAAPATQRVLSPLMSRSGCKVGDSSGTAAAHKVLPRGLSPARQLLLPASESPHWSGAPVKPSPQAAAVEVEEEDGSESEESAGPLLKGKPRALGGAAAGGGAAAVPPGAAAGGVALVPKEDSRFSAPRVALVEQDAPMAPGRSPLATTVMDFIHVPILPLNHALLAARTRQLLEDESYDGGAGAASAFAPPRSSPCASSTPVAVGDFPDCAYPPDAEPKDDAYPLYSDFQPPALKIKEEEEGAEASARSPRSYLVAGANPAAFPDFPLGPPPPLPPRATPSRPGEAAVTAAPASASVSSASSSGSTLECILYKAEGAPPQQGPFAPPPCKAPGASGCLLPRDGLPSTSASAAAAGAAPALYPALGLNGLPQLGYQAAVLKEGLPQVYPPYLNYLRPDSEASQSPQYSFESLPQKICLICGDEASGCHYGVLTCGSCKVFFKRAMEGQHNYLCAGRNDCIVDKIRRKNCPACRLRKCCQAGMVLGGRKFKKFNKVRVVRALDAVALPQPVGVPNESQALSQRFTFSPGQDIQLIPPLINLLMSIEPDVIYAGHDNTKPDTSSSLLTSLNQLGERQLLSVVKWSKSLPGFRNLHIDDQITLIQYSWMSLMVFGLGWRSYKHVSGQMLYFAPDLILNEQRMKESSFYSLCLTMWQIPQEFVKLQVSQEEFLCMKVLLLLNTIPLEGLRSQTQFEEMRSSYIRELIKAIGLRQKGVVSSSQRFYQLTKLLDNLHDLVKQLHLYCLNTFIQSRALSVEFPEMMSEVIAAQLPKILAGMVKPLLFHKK
How it was run: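 PR-UAS-bla HEK 293T cells carrying a UAS-driven beta-lactamase reporter were seeded in medium with 2% charcoal-stripped FBS, preincubated 6 hr at 37C, then exposed to compounds in DMSO for 16 hr; agonism was read by LiveBLAzer B/G FRET fluorescence.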

[2] = biological target: Progesterone receptor (Homo sapiens) (UniProt P06401); assay: qHTS assay to identify small molecule antagonists of the progesterone receptor (PR) signaling pathway (AID 1346795; active = well fitted inhibition curve with a large enough effect in the signal ratio in the repeat runs, not every such curve was filed as active; the % refers to the signal ratio; note: potency is the fitted concentration of half-maximal effect)
How it was run: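 PR-UAS-bla HEK293T cells carrying a UAS-driven beta-lactamase reporter were plated in medium with 2% charcoal-stripped FBS and rested 6 hr at 37C. Compounds were added with 1 nM R5020 (final) for 16 hr, then FRET substrate loaded 2 hr at room temperature.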

[3] = qHTS assay to identify small molecule antagonists of the progesterone receptor (PR) signaling pathway - cell viability counter screen (AID 1346798); note: series mostly up to about 92 µM; nearly all actives have a fitted effect of over 50% in size
How it was run: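 PR-UAS-bla HEK293T cells in medium with 2% charcoal-stripped FBS were treated with compounds plus R5020 for 16 hr at 37C. Cell viability was then read by CellTiter-Glo luminescence after 30 min at room temperature in the same wells.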

[4] = qHTS assay to identify small molecule agonists of the progesterone receptor (PR) signaling pathway - cell viability counter screen (AID 1346799; calls by dose curve; note: nearly all actives have a fitted effect of over 45% in size)
How it was run: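 PR-UAS-bla HEK293T cells, 3,000 per well in medium with 2% charcoal-stripped FBS, were preincubated 6 hr at 37C, then exposed to compounds for 16 hr; viability was read as CellTiter-Glo luminescence after 30 min at room temperature.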

[5] = qHTS assay to identify small molecule antagonists of the TGF-beta/Smad signaling pathway - cell viability counter screen (AID 1346824); note: nearly all actives have a fitted effect of over 50% in size
How it was run: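 SBE-bla HEK 293T cells were plated overnight at 37 C, then given compounds in DMSO plus TGF-beta1 (added as 0.25 ng/mL solution) for 5 hr. After the bla read, CellTiter-Glo was added to the same wells and luminescence read after 30 min at room temperature.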

[6] = qHTS assay to identify small molecule agonists of the TGF-beta/Smad signaling pathway - cell viability counter screen (AID 1346829); note: top concentration of the series differs between compounds; nearly all actives have a fitted effect of over 45% in size
How it was run: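 In parallel with the Smad reporter read, viability of HEK 293T cells stably carrying SBE-bla is quantified by ATP luminescence following 5 hr compound treatment.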

[7] = qHTS assay to identify small molecule agonists of the TGF-beta/Smad signaling pathway (AID 1346859; active = well fitted activation curve with a large enough effect in the signal ratio in the repeat runs, not every such curve was filed as active; the % refers to the signal ratio; note: series mostly up to about 77 µM)
How it was run: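 HEK 293T cells stably carrying a beta-lactamase reporter driven by the Smad binding element were seeded overnight, exposed to DMSO-dissolved compounds for 5 hr at 37 C, 5% CO2, then loaded with FRET substrate for 2 hr at room temperature.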

[8] = biological target: Thyrotropin-releasing hormone receptor (Homo sapiens) (UniProt P34981); assay: qHTS assay to identify small molecule antagonists of the thyrotropin-releasing hormone receptor (TRHR) signaling pathway (AID 1346877; active = well fitted inhibition curve with a large enough effect in the repeat runs, not every such curve was filed as active; note: series mostly up to about 51 µM)
Chain of Thyrotropin-releasing hormone receptor (Homo sapiens) (P34981 whole entry, looked up): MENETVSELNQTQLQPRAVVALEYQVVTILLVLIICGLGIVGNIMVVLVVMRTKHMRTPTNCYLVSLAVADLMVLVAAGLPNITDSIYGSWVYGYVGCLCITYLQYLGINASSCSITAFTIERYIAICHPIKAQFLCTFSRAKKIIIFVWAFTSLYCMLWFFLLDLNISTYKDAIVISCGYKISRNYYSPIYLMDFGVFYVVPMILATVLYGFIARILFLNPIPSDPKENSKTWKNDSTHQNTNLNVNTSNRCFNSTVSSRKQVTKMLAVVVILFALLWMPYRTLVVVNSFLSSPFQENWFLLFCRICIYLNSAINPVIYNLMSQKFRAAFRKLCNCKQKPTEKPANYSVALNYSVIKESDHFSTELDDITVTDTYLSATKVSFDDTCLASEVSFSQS
How it was run: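 Cells (TRHR-HEK293) are plated and kept 18 h at 37 °C/5% CO2. A calcium-sensitive dye is added for 2 h, compound follows for 5 min at room temperature, and TRH is then given at 1 nM final.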

[9] = biological target: Thyrotropin-releasing hormone receptor (Homo sapiens) (UniProt P34981); assay: qHTS assay to identify small molecule agonists of the thyrotropin-releasing hormone receptor (TRHR) signaling pathway (AID 1346891; calls by dose curve; note: series mostly up to about 58 µM)
How it was run: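 TRHR-expressing HEK293 cells were plated 18 h at 37 °C/5% CO2, loaded with calcium dye 2 h at 37 °C, then given compound in DMSO; fluorescence was read kinetically for 3 min at 1 s intervals.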

[10] = Human pregnane X receptor (PXR) small molecule agonists, qHTS cell viability counter screen (AID 1346977); note: nearly all actives have a fitted effect of over 50% in size
How it was run: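 PXR-Luc HepG2 cells in medium with 5% charcoal-stripped FBS were pre-incubated 5hr, then exposed to compounds for 24hr at 37C. Viability was read in the same wells by CellTiter-Fluor fluorescence, reagent added after 23hr with a 1hr incubation.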

[11] = Caspase-3/7 induction in HepG2 cells by small molecules, qHTS assay (AID 1346978); note: nearly all actives have a fitted effect of over 15% in size
How it was run: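 Wild-type HepG2 cells (2,000/well) were settled 5 h at 37 C, 5% CO2, then exposed to compounds in DMSO for 17 h. Caspase-3/7 activity was read by luminescence 30 min after adding Caspase-Glo 3/7 reagent at room temperature.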

[12] = Caspase-3/7 induction in CHO-K1 cells by small molecules, qHTS cell viability counter screen (AID 1346979); note: nearly all actives have a fitted effect of over 35% in size; note: potency is the fitted concentration of half-maximal effect
How it was run: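 Wild-type CHO-K1 cells were seeded at 1,500 per well, rested 5hr at 37 C, then exposed to compounds in DMSO. After 16hr, CellTiter-Fluor reagent was added and fluorescence read 1hr later as the viability measure.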

[13] = Caspase-3/7 induction in CHO-K1 cells by small molecules, qHTS assay (AID 1346980); note: nearly all actives have a fitted effect of over 15% in size
How it was run: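 Wild-type cells were seeded at 1,500 per well and settled 5 hr at 37 C, 5% CO2, then exposed to DMSO-dissolved compounds for 17 hr. Caspase-Glo 3/7 reagent was added, and luminescence was read after 30min at room temperature.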

[14] = Caspase-3/7 induction in HepG2 cells by small molecules, qHTS cell viability counter screen (AID 1346981); note: series mostly up to about 92 µM; nearly all actives have a fitted effect of over 30% in size
How it was run: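 Steps: seed 2,000 HepG2 cells per well; incubate 5 hr at 37 C; pin-add compounds in DMSO; incubate 16 hr; add CellTiter-Fluor; after 1 hr at 37 C and 5% CO2, read fluorescence.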

[15] = qHTS assay to identify small molecule agonists of the estrogen receptor alpha (ER-alpha) signaling pathway in the presence of an antagonist - cell viability counter screen (AID 1259386);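 note: series mostly up to about 92 µM; cells exposed to compounds for 22 h at 37 °C before the viability read; nearly all actives have a fitted effect of over 30% in size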
How it was run: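 Cells are starved of estrogens for 5 days in charcoal-stripped serum, seeded for 24hr and co-treated with ICI-182,780 (10.0nM final) and test compounds. After 22hr at 37C, viability is read as CellTiter-Fluor fluorescence.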

[16] = biological target: Nuclear receptor subfamily 1 group I member 2 (Homo sapiens) (UniProt O75469); assay: Human pregnane X receptor (PXR) small molecule agonists, qHTS assay (AID 1346982); note: nearly all actives have a fitted effect of over 35% in size; note: potency is the fitted concentration of half-maximal effect
Chain of Nuclear receptor subfamily 1 group I member 2 (Homo sapiens) (O75469 whole entry, looked up): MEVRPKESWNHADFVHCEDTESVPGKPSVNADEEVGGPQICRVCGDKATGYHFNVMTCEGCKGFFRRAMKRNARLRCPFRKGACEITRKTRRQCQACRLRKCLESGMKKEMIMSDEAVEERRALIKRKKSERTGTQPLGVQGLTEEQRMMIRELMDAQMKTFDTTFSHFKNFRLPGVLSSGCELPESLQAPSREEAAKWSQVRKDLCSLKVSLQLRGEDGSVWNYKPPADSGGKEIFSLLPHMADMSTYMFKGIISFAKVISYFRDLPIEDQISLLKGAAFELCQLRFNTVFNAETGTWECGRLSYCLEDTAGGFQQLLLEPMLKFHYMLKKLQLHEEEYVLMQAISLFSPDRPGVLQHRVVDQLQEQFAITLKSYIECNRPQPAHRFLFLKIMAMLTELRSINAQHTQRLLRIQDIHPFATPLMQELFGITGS
How it was run: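 Agonist mode qHTS: PXR-Luc HepG2 cells plated 5 hr before DMSO-dissolved compounds were pinned in, cultured 24 hr at 37 C, 5% CO2; ONE-Glo luminescence readout.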

[17] = biological target: Cytochrome P450 2D6 (Homo sapiens) (UniProt P10635); assay: Cytochrome P450 Family 2 Subfamily D Member 6 (CYP2D6) small molecule antagonists: luciferase reporter qHTS assay (AID 1671196); note: nearly all actives have a fitted effect of over 50% in size; note: potency is the fitted concentration of half-maximal effect
Chain of Cytochrome P450 2D6 (Homo sapiens) (P10635 whole entry, looked up): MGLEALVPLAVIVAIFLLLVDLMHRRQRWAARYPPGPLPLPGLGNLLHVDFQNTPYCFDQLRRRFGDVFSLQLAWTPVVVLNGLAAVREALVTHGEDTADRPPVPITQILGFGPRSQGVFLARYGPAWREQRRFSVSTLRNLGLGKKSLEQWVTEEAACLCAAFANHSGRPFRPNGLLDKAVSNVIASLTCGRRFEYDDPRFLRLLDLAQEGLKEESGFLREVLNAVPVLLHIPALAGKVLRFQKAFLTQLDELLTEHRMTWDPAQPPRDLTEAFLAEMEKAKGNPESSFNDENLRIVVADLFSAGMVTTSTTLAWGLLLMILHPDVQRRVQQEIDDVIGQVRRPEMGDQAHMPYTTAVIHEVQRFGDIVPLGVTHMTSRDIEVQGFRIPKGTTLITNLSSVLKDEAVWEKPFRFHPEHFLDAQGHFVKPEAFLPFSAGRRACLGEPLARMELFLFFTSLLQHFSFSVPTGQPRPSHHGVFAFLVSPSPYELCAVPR
How it was run: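 P450-Glo format: CYP2D6 converts a proluciferin substrate to luciferin in an NADPH-driven reaction lasting 1 h at room temperature. Light output, proportional to CYP2D6 activity, reflects interference by test chemicals.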

[18] = biological target: Nuclear receptor subfamily 1 group I member 2 (Rattus norvegicus) (UniProt Q9R1A7); assay: Rat pregnane X receptor (rPXR) activation by small molecules, qHTS assay (AID 1346983); details: rPXR luciferase reporter cells, One-Glo luminescence, 24 h; max activation: stronger effect = higher value; note: nearly all actives have a fitted effect of over 20% in size
Chain of Nuclear receptor subfamily 1 group I member 2 (Rattus norvegicus) (Q9R1A7 whole entry, looked up): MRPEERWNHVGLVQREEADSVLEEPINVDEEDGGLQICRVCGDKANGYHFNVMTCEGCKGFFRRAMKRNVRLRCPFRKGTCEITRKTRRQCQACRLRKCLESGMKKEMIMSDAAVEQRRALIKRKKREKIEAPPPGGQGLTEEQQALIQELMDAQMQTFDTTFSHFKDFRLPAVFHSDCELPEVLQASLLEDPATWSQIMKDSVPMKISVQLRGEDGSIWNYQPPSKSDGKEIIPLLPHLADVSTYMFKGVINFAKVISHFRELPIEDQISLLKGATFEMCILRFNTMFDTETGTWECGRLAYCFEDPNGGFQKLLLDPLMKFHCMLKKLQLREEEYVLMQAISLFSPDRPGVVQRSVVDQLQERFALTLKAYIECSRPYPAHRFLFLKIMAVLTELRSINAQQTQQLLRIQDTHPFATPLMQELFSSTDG
How it was run: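 Cell-based rPXR luciferase reporter assay, 2,000 cells per well, rested 5hr at 37 C before compound addition in DMSO, then 24 hr at 37 C. One-Glo reagent was added and luminescence read after 30 min at room temperature.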

[19] = biological target: Nuclear receptor subfamily 1 group I member 2 (Homo sapiens) (UniProt O75469); assay: CYP3A4 induction through human pregnane X receptor (PXR) by small molecules, qHTS assay (AID 1346984); note: nearly all actives have a fitted effect of over 40% in size
How it was run: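 Steps: seed DPX-2 cells, 5 hr at 37C; pin-transfer compounds; 24 hr at 37C; add Luciferin-IPA (3uM final), 3 hr at 37C; add One-Glo, 30 min RT; read luminescence.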

[20] = biological target: Nuclear receptor subfamily 1 group I member 2 (Homo sapiens) (UniProt O75469); assay: Human pregnane X receptor (PXR) activation by small molecules, qHTS assay (AID 1346985); note: nearly all actives have a fitted effect of over 40% in size
How it was run: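 DPX-2 cells (HepG2 co-transfected with a PXR response element and a CYP3A4-promoter luciferase construct) were seeded at 2,000 per well, rested 5 hr at 37C, then exposed to DMSO-dissolved compounds for 24 hr. Activation was read as luciferase luminescence.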

| Structure (SMILES) | Potency [1] | Potency [2] | Potency [3] | Potency [4] | Potency [5] | Potency [6] | outcome [7] | Potency [8] | Potency [9] | Potency [10] | Potency [11] | Potency [12] | Potency [13] | Potency [14] | Potency [15] | Potency [16] | Potency [17] | max activation [18] | Potency [19] | Potency [20] |
| --- | --- | --- | --- | --- | --- | --- | --- | --- | --- | --- | --- | --- | --- | --- | --- | --- | --- | --- | --- | --- |
| c1ccc2c(c1)ccc1cc3c(ccc4ccccc43)cc12 | inactive | inactive | inactive | inactive | inactive | inactive | inactive | inactive | inactive | inactive | inactive | inactive | inactive | inactive |  |  |  |  |  |  |
| COc1ccc(-c2coc3cc(O)cc(O)c3c2=O)cc1 | inactive | 6.11 µM (active) | inactive |  | inactive | inactive | inactive | inactive | inactive |  | inactive | 69.1 µM (active) | inactive |  | inactive | 30.9 µM (active) and 30.6 µM (active) | 45.2 µM (active) |  |  |  |
| OC[C@@H](O)[C@@H](O[C@@H]1O[C@H](CO)[C@H](O)[C@H](O)[C@H]1O)[C@H](O)[C@@H](O)CO |  |  | inactive | inactive | inactive | inactive | inactive |  |  | inactive | inactive | inactive | inactive |  | inactive |  | inactive | -8.22% | inactive | inactive |
| CN(C)/N=N/c1nc[nH]c1C(N)=O | inactive | inactive | inactive |  | inactive | inactive | inactive | inactive | inactive | inactive | inactive | inactive | inactive |  | inactive |  | inactive | -1.32% | inactive | inactive |
| CC1(C)NC(=O)N(c2ccc([N+](=O)[O-])c(C(F)(F)F)c2)C1=O | inactive | 17.2 µM (active) and 11.9 µM (active) | inactive |  | inactive | inactive | inactive | inactive | inactive | inactive | inactive |  | inactive | inactive | inactive |  |  |  |  |  |
| Nc1cc([N+](=O)[O-])ccc1C(=O)O | inactive | inactive | inactive |  | inactive | inactive | inactive | inactive | inactive | inactive | inactive | inactive | inactive | inactive | inactive |  | inactive |  |  |  |
| O=C(O)c1ccc(O)cc1 | inactive | inactive | inactive |  | inactive | inactive | inactive | inactive | inactive | inactive | inactive | inactive | inactive | inactive | inactive |  | inactive |  |  |  |
| CC(C)[C@@H]1CC[C@@H](C)CC1=O | inactive | inactive | inactive |  | inactive | inactive | inactive |  |  | inactive | inactive | inactive | inactive | inactive | inactive | inactive | inactive | -3.74% | inactive | inactive |
| C=C[C@H]1CN2CC[C@H]1C[C@@H]2[C@@H](O)c1ccnc2ccc(OC)cc12 | inactive | inactive | inactive |  |  | inactive | inactive | inactive | inactive | inactive | inactive | inactive | inactive | inactive | inactive |  |  | -2.45% |  |  |
